Hits are enriched below; roughly 19% of the tested compounds scored in any of these assays.
TDP1 cell CPT: qHTS for Inhibitors of human tyrosyl-DNA phosphodiesterase 1 (TDP1): qHTS in cells in presence of CPT; AID 686979, 2013; chicken DT40 Tdp1-/-;hTDP1 cells + 20 nM CPT, ATP luminescence, 48 h; 420,000 tested, 12% active; Potency, µM (highest dose often 46.2 µM), inactives show top-dose activity change, negative = growth inhibition, hits mostly inhibitors; note: potency is the fitted concentration of half-maximal effect; nearly all actives have a fitted effect of over 55% in size
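Cell growth measured by CellTiter-Glo luminescence after a minimum 48 h, 37 C compound exposure with 20 nM CPT in Tdp1-knockout DT40 cells stably expressing hTDP1, seeded 400/well; qHTS titration format.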
uPA surface inh: qHTS for Inhibitors of Cell Surface uPA Generation | 330,000 tested, 0.31% active | Potency, µM (series often up to 38.3 µM), without a hit: at the top dose activity change, negative = inhibition, hits mostly inhibitors | cell surface uPA generation assay, qHTS; active = well fitted inhibition curve with a large enough effect; inconclusive = small, poorly fitted or top-dose-only effect; inactive = no such curve, though single readings can be large or run the other way; tested in mouse RAW 264.7 cells; note: potency is the fitted concentration of half-maximal effect; nearly all actives have a fitted effect of over 55% in size
HT1080NT lethal: qHTS for induction of synthetic lethality in tumor cells producing 2HG: qHTS for the HT-1080-NT fibrosarcoma cell line; 360,000 tested, 1.6% active; HT-1080-NT fibrosarcoma viability, CellTiter-Glo ATP luminescence, 48 h; Potency, µM (titrated, usually from 46.1 µM), inactives show at the top dose activity, negative = less viability, most hits filed as cytotoxic;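 note: NT is the 2HG producing partner of a matched IDH1 knockdown line; potency is the fitted concentration of half-maximal effect; 0% = DMSO-treated cells and -100% = media-only wells without cells; nearly all actives have a fitted effect of over 55% in size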
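Luminescent CellTiter-Glo readout after 48 hours of compound exposure at 37 degrees C defined viability of HT-1080-NT cells. Activity was normalized to DMSO wells and cell-free media wells; concentration-response curves were fitted and assigned curve classes.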
HT1080 IDH1KD tx: qHTS for induction of synthetic lethality in tumor cells producing 2HG: qHTS for the HT-1080-IDH1KD cell line | HT-1080 IDH1 knockdown viability, ATP luminescence, 48 h | 360,000 tested, 2% active | Potency, µM (highest dose often 46.1 µM), without a hit: at the highest dose activity, negative = toxicity, actives largely listed as cytotoxic;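 note: potency is the fitted concentration of half-maximal effect; 0% = DMSO wells and -100% = cell-free medium wells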
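Luminescent ATP read-out (CellTiter-Glo, 10 min at room temperature) after 48 h compound exposure at 37 °C gave viability of IDH1-knockdown HT-1080 cells. Activity was normalised to DMSO and cell-free wells, then fitted as concentration-response curves.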
TDP1 cell noCPT: qHTS for Inhibitors of human tyrosyl-DNA phosphodiesterase 1 (TDP1): qHTS in cells in absence of CPT | DT40 Tdp1-/- hTDP1 cells, no CPT, ATP luminescence, 48 h | Potency, µM (doses to about 46.2 µM), for inactives: at the top dose activity change, negative = growth inhibition, usual class: inhibitors | 420,000 tested, 15% active | AID 686978, 2013; note: potency is the fitted concentration of half-maximal effect; nearly all actives have a fitted effect of over 55% in size
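Seeded 400 DT40-hTDP1 cells/well (vehicle DMSO, no 20 nM CPT); pinned compounds; ≥48 hr at 37 °C; CellTiter-Glo luminescence as viability measure.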
IL1B secr inh: qHTS for Inhibitors of Inflammasome Signaling: IL-1-beta AlphaLISA Primary Screen; THP-1 LPS/ATP IL-1B secretion, AlphaLISA, 16 h; active compounds read low; activity change, % at 57.5 µM; 360,000 tested, 4.7% active; AID 743279, 2014; in the data active = activity change below about -50%; inconclusive = mostly about -30% to -49%
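THP-1 cells pretreated 1 hr with compounds (up to 57.5 uM final), then stimulated with LPS (250 ng/mL final) plus ATP (1.25 mM final); secreted IL-1B measured by AlphaLISA after 16 hr, decreased signal indicating inhibition.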
Numbers without * were called inactive; u = inconclusive; x = not tested or not shown; ! = not confirmed by another sample; [ ] = remark or other dose. Unless noted, calls come from the whole dose curve; as a rule, active = well fitted curve in the direction sought with a large enough effect; inconclusive = small, poorly fitted or top-dose-only effect, or another doubt; inactive = no such curve, though single readings can be large; an effect the other way counts as inactive or inconclusive. Unless noted, % is set by controls: 0 for no effect and ±100 for the full control effect.

SMILES	TDP1 cell CPT	uPA surface inh	HT1080NT lethal	HT1080 IDH1KD tx	TDP1 cell noCPT	IL1B secr inh
COc1ccc(N2CCN(C(=O)c3cnc(N4CCOCC4)c4ccccc34)CC2)cc1	u	x	x	x	23.1µM*	x
COc1ccc(C(=O)N2CCN(c3ccc(C)cc3)CC2)cc1OC	u	-5.1%	-3.0%	1.0%	u	23.6
COc1ccc(NC(=S)Nc2ccc3c(c2)c(=O)n(C)n3-c2ccccc2)cc1	u	x	-26.9%	u	u	-25.2
Cc1nn(CCCC(=O)NCc2ccccc2)c(=O)c2cc3sccc3n12	1.1%	x	x	x	-26.7%	x
CCC(=O)NNc1ccc(Br)cc1	-8.2%	6.2%	3.66µM*	4.11µM*	-27.6%	-8.4
O=C(NCc1cccnc1)/C(=C/c1ccc(Cl)cc1)NC(=O)c1ccccc1	23.1µM*	22.3%	-0.1%	8.7%	-24.2%	-4.1
Cc1cccc(OCc2n(CC(=O)OC3CC(C)CCC3C(C)C)c3ccccc3[n+]2C)c1 (configuration not stated)	5.17µM*	-16.6%	18.4µM*	8.2µM*	5.8µM*	-97.6*
CCOC(=O)C1CCCN(c2cc(C)nc3cc(-c4ccc(Cl)cc4)nn23)C1 (configuration not stated)	u	1.1%	u	-18.2%	23.1µM*	9.2
Cn1c(SCC(=O)c2ccc(-c3ccccc3)cc2)nnc1-c1ccco1	-24.3%	0.1%	7.2%	18.3%	25.9µM*	0.0
COc1ccc([N+](=O)[O-])cc1NCc1ccccc1C	-20.0%	-8.9%	-15.4%	u	-27.1%	-16.5
O=C(Nc1ccc(F)c(Cl)c1)c1ccc2sc([C@H]3C[C@H](O)[C@@H](CO)O3)nc2c1	18.4µM*	x	-14.2%	u	20.6µM*	0.2
COc1ccc(-n2nc(-c3ccc(C)cc3)c3cnc4cc(F)c(F)cc4c32)cc1	-2.7%	x	x	x	-15.4%	x
Clc1nc(-c2ccccn2)nc2scc(-c3ccccc3)c12	u	10µM*	u	u	u	-60.0*
CN(Cc1ccccc1)Cc1nc2c(c(=O)n(C)c(=O)n2C)n1Cc1ccc(Cl)cc1	u	1.4%	0.7%	-4.1%	u	8.0
O=C(NC1CCN(Cc2ccccc2)C1)c1cccc(S(=O)(=O)N2CCOCC2)c1 (configuration not stated)	-33.3%	-3.6%	0.0%	9.0%	-19.5%	-1.6
COc1cc(-c2nc(-c3ccccc3)c(-c3ccc(F)cc3)[nH]2)cc2c1OCO2	u	2.2%	-6.5%	-9.7%	u	-2.8
COc1cccc(-c2nnc(Nc3nc4c(F)cccc4s3)o2)c1	20.6µM*	u	7.94µM*	6.31µM*	23.1µM*	38.6
COc1ccccc1Oc1ncnc2c1cnn2-c1ccccc1	11.1%	-0.5%	7.2%	-4.6%	u	0.8
CC(C)N1CCc2c(sc(NC(=O)c3ccc4ccccc4c3)c2C(N)=O)C1	14.6µM*	u	u	u	u	-84.4*
C[C@]12CCC(=O)C=C1CC[C@@H]1[C@@H]2[C@@H](O)C[C@@]2(C)[C@H]1CC[C@]2(O)C(=O)CO	-20.2%	5.8%	25.0%	u	u	-58.1*!
COc1ccc(CCN2C(=O)N(c3ccc(C)cc3)C(=O)C2CC(=O)Nc2ccc(F)cc2)cc1 (configuration not stated)	u	x	x	x	20.6µM*	x
CCOc1ccc(S(=O)(=O)Nc2ccc3c(c2)N(C(C)=O)CCC3)cc1	u	x	x	x	18.4µM*	x
Cc1nc(Nc2ccc(Cl)cc2)c2nnn(Cc3ccccc3)c2n1	u	-1.2%	-25.2%	-16.2%	u	-0.6
COc1ccc(N2CCN(S(=O)(=O)c3c(C)nc4sc(C)cn4c3=O)CC2)cc1	-8.7%	x	x	x	-12.9%	x
O=C(COC(=O)c1ccccc1NCCO)Nc1cccc(S(=O)(=O)NC2=NCCCCC2)c1	-13.9%	-1.7%	9.4%	8.3%	-20.3%	19.2
SMILES	TDP1 cell CPT	uPA surface inh	HT1080NT lethal	HT1080 IDH1KD tx	TDP1 cell noCPT	IL1B secr inh
CS(=O)(=O)N(Cc1ccccc1)c1ccc(C(=O)Nc2ccc(Cl)cc2)cc1	u	x	x	x	5.8µM*	x
O=C(Nc1c2c(nn1-c1cccc(Cl)c1)CS(=O)(=O)C2)c1ccco1	3.7%	-7.7%	1.4%	14.3%	14.3%	0.5
CCN1C(=O)[C@H]2[C@@H](c3ccc(C)cc3)N[C@]3(CCCN(Cc4ccc(Cl)cc4)C3=O)[C@H]2C1=O	u	x	3.8%	-0.6%	20.6µM*	14.5
CC(O)(COc1ccccc1)c1ccc2c(c1)CN(Cc1cccnc1)CCO2 (configuration not stated)	20.1%[9.04 µM]	x	x	x	-14.1%	x
CC(C)(CNC(=O)/C=C/c1ccc(F)cc1)CNC(=O)/C=C/c1ccc(F)cc1	u	-9.1%	u	u	u	-87.6*
COc1ccccc1NC(=O)C1=C(C)Nc2nc(SCc3cc(C)ccc3C)nn2C1c1ccccc1 (configuration not stated)	11.6µM*	x	x	x	-79.2%	x
CCc1nc2ccc(C(=O)NCCCn3ccnc3)cn2c1N(CC)CCN(C)C	-16.6%	x	11.8%	10.7%	-0.2%	-22.0
O=c1cc(-c2ccccc2)[nH]n1-c1ccc([N+](=O)[O-])cc1	18.4µM*	x	u	12.6µM*	u	-63.8*
COc1ccc(C2C(C(=O)Nc3ccc(C)cc3C)=C(C)Nc3nc(SC)nn32)cc1OC (configuration not stated)	-11.5%	x	x	x	-13.7%	x
Cc1oc2ccc(O)c(CN3CCN(C)CC3)c2c1C(=O)Nc1ccc(C(C)C)cc1	16.4µM*	x	x	x	20.6µM*	x
CCOC(=O)c1[nH]c(C)c(C(=O)Nc2cc(Cl)ccc2C)c1C	0.146µM*	x	0.316µM*	0.0891µM*	0.164µM*	49.0

Screening data from PubChem BioAssay.
